# Test results: PubChem BioAssay
# Activity calls are given as the source filed them.
# Key:
# [1] = tested on: Plasmodium falciparum Sir2 (PF13_0152, Sir2A); assay: pfSir2 binders on small-molecule microarrays, primary screen, biochemical, small-molecule microarray, 635 nm fluorescence (AID 1098); details: small-molecule microarray binding, fluorescence 635 nm; higher = more signal;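 further: score merges spot fluorescence intensity with its signal-to-noise ratio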
# [2] = small-molecule microarray binders of probe aDKK1, primary screen, biochemical, biotinylated probe, 635/667 nm fluorescence (AID 1099); details: higher = more signal;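 further: score merges 667nm spot fluorescence with signal to noise across triplicate slides; reference of the scale not given here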
# [3] = small-molecule microarray binders of probe aCHRDL2, primary screen, biochemical, biotinylated probe, 635/667 nm fluorescence (AID 1100); details: higher = more signal
# [4] = splicing luciferase reporter signal modulators, primary screen, spliceosome inhibition project, cell-based, HEK293, splice +/- reporter (AID 1101); details: luminescence, 24 h, higher = more signal, called active from +8 up or from −8 down;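 further: HEK293 cells carrying a splicing-competent luciferase reporter gene; test concentration not given here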
# [5] = biological target: Fibroblast growth factor 10 (Homo sapiens) (UniProt O15520); assay: FGF10 binders on small-molecule microarrays, primary screen, biochemical, small-molecule microarray, 635 nm fluorescence (AID 1102); details: FGF10 binding, fluorescence 635 nm, higher = more signal
# Sequence of Fibroblast growth factor 10 (Homo sapiens) (O15520 whole entry, looked up): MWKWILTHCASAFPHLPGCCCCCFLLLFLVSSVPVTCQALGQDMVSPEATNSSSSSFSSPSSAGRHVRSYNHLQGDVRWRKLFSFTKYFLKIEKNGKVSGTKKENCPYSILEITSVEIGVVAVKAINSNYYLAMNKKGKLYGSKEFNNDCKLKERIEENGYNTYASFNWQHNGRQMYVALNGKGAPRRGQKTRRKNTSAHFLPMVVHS
# [6] = tested on: glycogen synthase kinase-3 (GSK3A per assay name; protocol says GSK3B); assay: GSK3 binders on small-molecule microarrays, primary screen, biochemical, small-molecule microarray, 635 nm fluorescence, GSK3A (AID 1103); details: small-molecule microarray binding, fluorescence 635 nm; higher = more signal; further: the record names both GSK3A and GSK3B
# [7] = biological target: Epidermal growth factor receptor (Homo sapiens) (UniProt P00533); assay: EGFR binders on small-molecule microarrays, primary screen, biochemical, small-molecule microarray, 635 nm fluorescence (AID 1104); details: EGFR binding, higher = more signal;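 further: score merges 667 nm emission intensity with spot signal to noise over triplicate slides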
# Sequence of Epidermal growth factor receptor (Homo sapiens) (P00533 whole entry, looked up): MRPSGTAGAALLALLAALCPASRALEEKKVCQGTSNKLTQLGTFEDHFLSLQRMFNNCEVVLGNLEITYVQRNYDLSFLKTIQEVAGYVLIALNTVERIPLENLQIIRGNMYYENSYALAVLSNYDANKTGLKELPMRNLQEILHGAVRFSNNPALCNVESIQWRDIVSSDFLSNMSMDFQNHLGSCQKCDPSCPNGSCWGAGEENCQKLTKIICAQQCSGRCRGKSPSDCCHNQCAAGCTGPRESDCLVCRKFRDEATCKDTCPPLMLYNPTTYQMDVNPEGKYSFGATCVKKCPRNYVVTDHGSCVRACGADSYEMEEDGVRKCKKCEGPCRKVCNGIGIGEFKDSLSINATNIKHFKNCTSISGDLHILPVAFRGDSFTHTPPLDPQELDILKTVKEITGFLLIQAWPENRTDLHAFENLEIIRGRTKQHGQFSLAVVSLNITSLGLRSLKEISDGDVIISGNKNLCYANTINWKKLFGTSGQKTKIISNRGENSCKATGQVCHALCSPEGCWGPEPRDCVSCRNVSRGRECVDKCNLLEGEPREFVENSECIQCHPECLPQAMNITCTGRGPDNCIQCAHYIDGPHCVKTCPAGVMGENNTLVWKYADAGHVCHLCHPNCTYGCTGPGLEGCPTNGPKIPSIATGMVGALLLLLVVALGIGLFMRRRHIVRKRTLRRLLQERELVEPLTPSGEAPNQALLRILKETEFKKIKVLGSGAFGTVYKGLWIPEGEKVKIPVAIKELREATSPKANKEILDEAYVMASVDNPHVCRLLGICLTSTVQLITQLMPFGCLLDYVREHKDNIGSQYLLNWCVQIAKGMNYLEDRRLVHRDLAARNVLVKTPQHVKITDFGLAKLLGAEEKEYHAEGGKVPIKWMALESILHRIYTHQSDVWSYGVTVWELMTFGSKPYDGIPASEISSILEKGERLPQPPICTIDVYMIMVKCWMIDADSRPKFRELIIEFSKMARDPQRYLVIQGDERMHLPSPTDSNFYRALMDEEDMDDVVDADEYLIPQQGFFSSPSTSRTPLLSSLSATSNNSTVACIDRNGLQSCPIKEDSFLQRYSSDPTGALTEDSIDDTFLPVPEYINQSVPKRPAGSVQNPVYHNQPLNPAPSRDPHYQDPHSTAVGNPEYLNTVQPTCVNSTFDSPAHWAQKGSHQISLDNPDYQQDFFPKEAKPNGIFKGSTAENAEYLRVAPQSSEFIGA
# [8] = biological target: Follistatin-related protein 3 (Homo sapiens) (UniProt O95633); assay: FSTL3 binders on small-molecule microarrays, primary screen, biochemical, small-molecule microarray, 635 nm fluorescence (AID 1105); details: FSTL3 binding, higher = more signal;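 further: score merges emission near 667 nm and signal to noise per printed spot across three slides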
# Sequence of Follistatin-related protein 3 (Homo sapiens) (O95633 whole entry, looked up): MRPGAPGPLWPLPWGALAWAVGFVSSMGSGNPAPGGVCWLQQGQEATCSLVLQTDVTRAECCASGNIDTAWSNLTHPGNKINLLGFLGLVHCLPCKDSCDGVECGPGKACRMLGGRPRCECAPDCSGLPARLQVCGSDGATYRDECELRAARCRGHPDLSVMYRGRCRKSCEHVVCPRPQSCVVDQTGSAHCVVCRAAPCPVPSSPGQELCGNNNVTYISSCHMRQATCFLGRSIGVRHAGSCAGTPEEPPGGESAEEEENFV
# [9] = biological target: Dickkopf-related protein 1 (Homo sapiens) (UniProt O94907); assay: DKK1 binders on small-molecule microarrays, primary screen, biochemical, small-molecule microarray, 635 nm fluorescence scan (AID 1106); details: DKK1 binding, higher = more signal;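 further: score merges emission near 667 nm with signal to noise over three replicate slides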
# Sequence of Dickkopf-related protein 1 (Homo sapiens) (O94907 whole entry, looked up): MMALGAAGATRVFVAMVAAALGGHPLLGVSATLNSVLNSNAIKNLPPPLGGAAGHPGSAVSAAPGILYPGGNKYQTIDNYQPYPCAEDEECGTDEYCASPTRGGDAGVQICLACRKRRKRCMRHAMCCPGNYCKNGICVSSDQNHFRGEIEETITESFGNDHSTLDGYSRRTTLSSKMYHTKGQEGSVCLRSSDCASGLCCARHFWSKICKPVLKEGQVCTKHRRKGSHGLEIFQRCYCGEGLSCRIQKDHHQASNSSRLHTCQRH
# [10] = tested on: Inhibin beta A chain (activin A); assay: INHBA (activin A) binders on microarrays, primary screen, biochemical, small-molecule microarray, 635 nm fluorescence scan (AID 1107); details: small-molecule microarray binding, higher = more signal;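 further: mouse activin A protein probed at 4.33 µg/mL on printed slides; score merges bound-protein fluorescence near 667 nm with spot signal-to-noise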
Structure (SMILES),composite z-score [1],composite z-score [2],composite z-score [3],z-score [4],composite z-score [5],composite z-score [6],composite z-score [7],composite z-score [8],composite z-score [9],composite z-score [10]
C=CCOC(=O)[C@@H]1[C@H]2C(=O)O[C@H](c3ccccc3)[C@H](c3ccccc3)N2[C@H](c2ccc(OCCOC(=O)[C@H]3C[C@H]4C(=O)N[C@@H](CCCCN(C)C)C(=O)N4[C@H]3c3cccc(OCCO)c3)cc2)[C@@]12C(=O)Nc1ccc(I)cc12,1.41,0.097,-0.0926,0.348 (inactive),1.02,1.32,0.605,1.32,0.626,0.208
CO[C@H]1O[C@H](CO)[C@@H](OC(=O)Nc2ccccc2-c2ccccc2)[C@H](OC(=O)Nc2ccc3c(c2)OCO3)[C@@H]1OC(=O)Nc1ccc2c(c1)OCO2,1.32,0.198,0.679,-1.14 (inactive),1.05,1.34,0.0757,1.44,0.279,0.691
NC(=O)N1C(=O)C2C(C1=O)C1C=C(CCCO)C2C(c2cccs2)N1Cc1cc2c(cc1Br)OCO2 (stereo not given),0.884,-0.198,0.229,0.701 (inactive),-0.284,-0.0207,-0.495,-0.289,-0.756,0.975
CN(C)CCCNC(=O)[C@@]1(c2ccc([N+](=O)[O-])cc2)CC(=O)N(CC23CC4CC(CC(C4)C2)C3)[C@@H]1c1ccc(CO)cc1,1.72,0.774,0.811,-0.102 (inactive),0.239,1.32,0.201,0.996,0.54,1.14
CCCCN1CC=CC23O[C@@H]4C=CCOC(=O)[C@@H]4[C@H]2C(=O)N(C(C)CO)[C@@H]3C1=O (stereo not given in full),1.1,0.198,0.774,0.408 (inactive),-0.291,-1.44,-1.21,-1.22,-1.14,0.286
CC(C)(C)OC(=O)CC[C@]1(C(=O)O)N=C(c2ccc(OCCCO)cc2)O[C@H]1c1ccccc1CN=[N+]=[N-],0.814,0.905,0.764,0.325 (inactive),0.253,-0.138,-0.554,-0.507,-0.134,0.923
CN(C)CCCNC(=O)[C@@]1(C)c2ccccc2C(=O)N(Cc2cc(C(F)(F)F)cc(C(F)(F)F)c2)[C@H]1c1ccc(CO)cc1,1.01,0.202,0.0634,-1.24 (inactive),-0.753,-0.477,-1.9,-1.14,-0.992,-1.34
C=CC[C@]12N=C(c3ccc(OCCCO)cc3)O[C@H]1c1ccccc1N(C)C2=O,1.24,0.765,0.864,-1.06 (inactive),0.597,1.3,0.177,0.472,0.334,1.3
[N-]=[N+]=Nc1ccccc1[C@H]1OC(c2ccc(OCCCO)cc2)=N[C@@]1(CCS(=O)(=O)c1ccccc1)C(=O)N1CCCCC1,1.37,1.27,1.27,-1.21 (inactive),0.354,0.797,0.0374,0.801,-0.44,1.38
O=C1OCC=C[C@H]2OC34C=CCN(Cn5nnc6ccccc65)C(=O)[C@H]3N(CCCCCCO)C(=O)[C@@H]4[C@@H]12 (stereo not given in full),1.25,0.0374,0.538,0.434 (inactive),-0.577,0.0986,-0.896,-1.02,-0.566,0.955
CN(C)CCCN1C(=O)[C@@]2(c3ccc([N+](=O)[O-])cc3)CC(=O)N(CC34CC5CC(CC(C5)C3)C4)[C@@H]2c2ccc(CO)cc21,1.68,1.83,0.543,0.626 (inactive),-0.173,0.443,-0.708,-0.116,-0.482,0.144
CC[C@H]1C2=C3C(CC[C@H]4C(OCc5ccc(F)cc5C(F)(F)F)OC[C@](C)([C@@H]34)N(C(=O)OC(C)(C)C)C2)C2COC(=O)OCC21 (stereo not given in full),0.282,0.817,1.12,-0.499 (inactive),-0.0217,0.737,0.128,0.719,-1.02,1.06
CN1C(=O)C2C(C1=O)C1C=C(c3ccc(CO)cc3)C2C(c2cccs2)N1Cc1cccc(OC(F)(F)F)c1 (stereo not given),1.06,0.0564,-0.137,-0.243 (inactive),1.07,1.27,0.0302,1.17,0.483,0.614
C=CCN1C(=O)[C@@]2(O[C@@H](CCO)[C@H]([Si](C)(C)c3ccc(OC)cc3)[C@H]2C)c2cc(N3C(=O)c4ccccc4Oc4ccccc43)ccc21,1.07,-0.0987,0.0272,-3.3 (inactive),0.916,-0.229,-0.262,-0.0233,0.0911,0.0761
C=C(COC)/C(=C/C[C@@H](OC(=O)c1ccncc1)c1cccc(OCCO)c1)c1cnc2ccccc2c1,-0.0365,0.432,0.347,-1.36 (inactive),1.48,1.3,1.65,1.65,0.769,1.81
Cc1ccc(S[C@]2(C(=O)NCc3ccccc3)CC(=O)N(C(C)C)[C@@H]2c2ccc(CO)cc2I)cc1,0.169,0.378,1.16,0.0407 (inactive),-0.991,-0.687,-0.474,-1.04,-1.67,0.929

Structure (SMILES),composite z-score [1],composite z-score [2],composite z-score [3],z-score [4],composite z-score [5],composite z-score [6],composite z-score [7],composite z-score [8],composite z-score [9],composite z-score [10]
C[C@H]1C2=C3C(CC[C@H]4C(OCc5ccc(F)cc5C(F)(F)F)OC[C@](C)([C@@H]34)N(C(=O)OC(C)(C)C)C2)C2COC(=O)OCC21 (stereo not given in full),0.0559,0.457,1.28,-0.848 (inactive),0.0151,0.987,0.0472,0.768,-0.648,0.572
[N-]=[N+]=Nc1ccccc1C[C@]1(C(=O)NCc2ccccc2)N=C(c2ccc(OCCCO)cc2)O[C@H]1c1ccccc1,1.13,0.966,1.01,0.843 (inactive),1.09,-0.235,-0.269,0.461,-0.684,0.784
C=C(C(=O)CC[C@H](OC(=O)c1cccnc1)c1cccc(OCCO)c1)C(C)C,1.24,-0.061,0.125,1.76 (inactive),-0.64,-0.418,-0.792,-1.05,-0.878,1.16
COc1cc2c(cc1OC)CN(C(=O)[C@H]1[C@@H]3C(=O)O[C@@H](c4ccccc4)[C@@H](c4ccccc4)N3[C@@H](c3ccc(OCCO)cc3)[C@]13C(=O)Nc1ccc(C#CCCO)cc13)CC2,0.903,-0.269,0.33,-0.296 (inactive),1.4,1.29,0.292,1.37,0.167,0.813
O=C1O[C@@H](c2ccccc2)[C@@H](c2ccccc2)N2[C@@H](c3ccccc3OCCO)[C@]3(C(=O)Nc4ccc(C#CC5=CCCCC5)cc43)[C@@H](C(=O)NC[C@H](O)c3ccccc3)[C@H]12,1.3,-0.108,-0.149,-1.13 (inactive),0.717,1.3,0.496,1.22,0.352,0.623
CCOC(=O)C[C@H]1[C@H](OC(=O)c2ccc(-c3ccccc3)cc2)[C@@H](NC(=O)c2ccc3ccccc3c2)c2cc(OCCCO)ccc2N1C(=O)c1ccc2ccccc2n1,0.33,-0.0069,0.221,-0.634 (inactive),0.577,0.439,0.098,0.458,0.426,0.31
CO[C@H]1O[C@H](CO)[C@@H](OC(=O)Nc2ccc(Oc3ccccc3)cc2)[C@H](OC(=O)Nc2ccccc2-c2ccccc2)[C@@H]1OC(=O)Nc1ccccc1-c1ccccc1,1.31,0.686,0.609,-1.52 (inactive),0.959,1.15,0.223,0.787,0.338,0.586
NC(=O)NCC#Cc1ccc2c(c1)[C@]1(C(=O)N2)[C@H](C(=O)Nc2nc3ccccc3s2)[C@H]2C(=O)O[C@H](c3ccccc3)[C@H](c3ccccc3)N2[C@@H]1c1ccc(O)cc1,0.726,0.636,0.212,0.232 (inactive),1,0.163,0.278,0.53,0.246,0.744
CC(C)(C)OC(=O)CC[C@@]1(C(=O)O)N=C(c2ccc(OCCCO)cc2)O[C@@H]1c1ccccc1CN=[N+]=[N-],1.16,1,0.602,-0.326 (inactive),0.0038,0.396,-0.207,-0.43,-0.689,1.08
COc1ccc(C(O)C2C=CC3C(=O)N(C)C(=O)C3N2N2CCCCC2)cc1 (stereo not given),1.23,0.297,0.378,1.33 (inactive),0.632,1.09,0.579,0.306,0.224,1.31
COCCOC(=O)N1C(=O)[C@@]2(c3cc(C#Cc4ccc(OC)cc4)ccc31)[C@H](C(=O)NC[C@H](O)c1ccccc1)[C@H]1C(=O)O[C@H](c3ccccc3)[C@H](c3ccccc3)N1[C@@H]2c1ccc(O)cc1,0.557,0.139,0.234,-0.577 (inactive),1.17,1.35,0.725,1.41,0.95,0.033
O=C(CCCCCCC(=O)Nc1ccccc1)N/N=C/c1ccccc1,0.45,-0.176,-0.311,-0.519 (inactive),-0.136,-0.401,0.0504,-0.41,0.328,0.18
[N-]=[N+]=Nc1ccccc1C[C@@]1(C(=O)O)N=C(c2ccc(OCCCO)cc2)O[C@@H]1c1ccccc1,1.56,0.609,0.945,-0.282 (inactive),0.0372,0.0458,-0.423,0.126,-0.829,0.638
CC(C)NC(=O)[C@@]1(C)c2ccccc2C(=O)N(C(C)C)[C@H]1c1ccc(CO)cc1,1.58,-0.123,0.925,0.0862 (inactive),-1.09,-0.643,-1.68,-0.673,-1.81,-1.53
CCOC(=O)C[C@H]1[C@H](OC(=O)c2ccccc2-c2ccccc2)[C@@H](NC(=O)CC(C)C)c2cc(OCCCO)ccc2N1C(=O)c1ccc2ccccc2n1,0.74,-0.0242,-0.187,-0.263 (inactive),0.513,0.561,0.159,0.368,0.45,1.08
O=C1NC(=O)C2C1C=CC(C(O)c1c(F)cccc1Cl)N2Nc1ccccn1 (stereo not given),0.419,0.282,0.171,0.824 (inactive),0.48,0.198,0.409,0.262,0.465,1.13
